Consider 8 compounds from PubChem BioAssay (NCI).

Test systems include HCT-15 colon; HT29 colon; SNB-75 CNS; SNB-19 CNS; U251 CNS; PC-3 prostate; SK-MEL-5 melanoma; UACC-62 melanoma; LOX IMVI melanoma; SK-MEL-28 melanoma; SK-MEL-2 melanoma; EKVX NSCLC; SN12C renal; UO-31 renal; TK-10 renal; ACHN renal; CAKI-1 renal; A498 renal; CCRF-CEM leukemia; MOLT-4 leukemia.
Common to all, as to assay: NCI-60 one-dose screen, 48 h (100 = growth as untreated, 0 = no growth, -100 = all killed)
Conditions in all cases: 10 µM unless noted

The panel holds about 83,000 compounds, 20% with a hit somewhere; the sample as a whole holds those more often.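 Cells were grown in 96-well plates and exposed to the test compound at a single concentration for 48 hours; results are reported as percent growth, with values below 10 considered active.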 Unmarked numbers belong to inactive results. Activity calls are given as the source filed them.

`COC(=O)c1nc(-c2ccccc2)oc1S(=O)(=O)N1CCN(c2ccc(OC)cc2)CC1`: the growth was 42.8% in the assay on HCT-15 colon; 43.8% in the assay on HT29 colon; 101% with SNB-75 CNS; 97.8% with SNB-19 CNS; 90.8% in the assay with U251 CNS; 63.9% with PC-3 prostate. Besides, the growth with SK-MEL-5 melanoma was 90.8%; in the assay on UACC-62 melanoma, 86.8%; with LOX IMVI melanoma, 62.9%; in the assay with SK-MEL-28 melanoma, 88.3%; in the assay with SK-MEL-2 melanoma, 106%; with EKVX NSCLC it was 88.2%. Besides, the growth in the assay on SN12C renal is 85.4%; with UO-31 renal, 66.1%; in the assay on TK-10 renal, 68.1%; with ACHN renal it was 66.4%; with CAKI-1 renal, 79.3%; in the assay on A498 renal, 121%. In addition, the growth with CCRF-CEM leukemia is -11.9% (active); with MOLT-4 leukemia, 25.1%.

Regarding `Nc1c(C(=O)c2ccc(Cl)cc2)sc(Nc2ccccc2)c1-c1nc2ccccc2s1`, the growth was 39.7% in the assay with HCT-15 colon; 17.9% in the assay with HT29 colon; 18.1% with SNB-75 CNS; 62.1% with SNB-19 CNS; 4.94% (active) in the assay with U251 CNS; 10.3% in the assay with PC-3 prostate. Besides, the growth with SK-MEL-5 melanoma was 55.1%; in the assay with UACC-62 melanoma it was 7.88% (active); with LOX IMVI melanoma, 17.8%; in the assay on SK-MEL-28 melanoma it was 42.6%; in the assay on SK-MEL-2 melanoma, 38.5%; in the assay with EKVX NSCLC it was 59.9%. The growth with SN12C renal was 82.6%; with UO-31 renal, 19.3%; in the assay with TK-10 renal, -13.3% (active); with ACHN renal, 26.2%; in the assay on CAKI-1 renal, 25.2%; in the assay on A498 renal, 46.2%. For the same compound, the values for the growth in the assay on CCRF-CEM leukemia and in the assay on MOLT-4 leukemia were 60.3% and 76.5%, respectively.

As for `COc1cc2c(c(OC)c1OC)C(=O)CC(c1cccc(C(=O)Nc3ccc(Br)cc3)c1)O2` (stereo not given), the growth in the assay with HCT-15 colon was 57.9%; in the assay on HT29 colon, 75%; in the assay with SNB-75 CNS it was 51.1%; with SNB-19 CNS, 80.2%; in the assay on U251 CNS it was 83.4%; in the assay with PC-3 prostate, 5.38% (active). Further, the growth with SK-MEL-5 melanoma was 22.3%; in the assay with UACC-62 melanoma, 40.9%; in the assay on LOX IMVI melanoma it was 57.9%; in the assay with SK-MEL-28 melanoma, 74.5%; in the assay with SK-MEL-2 melanoma, 60.3%; in the assay on EKVX NSCLC, 63.5%. For the same compound, the growth in the assay with SN12C renal was 51.1%; in the assay with UO-31 renal it was 40.3%; in the assay on TK-10 renal, 75.2%; in the assay on ACHN renal it was 63.9%; with CAKI-1 renal, 62%; with A498 renal it was 40.3%. Besides, the values for the growth in the assay with CCRF-CEM leukemia and in the assay on MOLT-4 leukemia were 9.34% (active) and -0.848% (active), respectively.

For the compound `COc1ccc(/C=C\c2cc(OC)c(OC)c(OC)c2)cc1OCC(=O)Nc1nc2ccccc2s1`, the growth was 23% in the assay on HCT-15 colon; 1.98% (active) with HT29 colon; 30.3% in the assay on SNB-75 CNS; 43.8% in the assay on SNB-19 CNS; 13.9% in the assay on U251 CNS; 31.1% in the assay with PC-3 prostate. Also, the growth in the assay with SK-MEL-5 melanoma is -64% (active); with UACC-62 melanoma, 28%; in the assay with LOX IMVI melanoma it was 11.5%; with SK-MEL-28 melanoma it was 65.4%; in the assay with SK-MEL-2 melanoma, 26.7%; with EKVX NSCLC, 55.8%. Further, the growth in the assay with SN12C renal was 34.9%; in the assay on UO-31 renal it was 4.73% (active); in the assay with TK-10 renal it was 4.64% (active); with ACHN renal, 16.9%; with CAKI-1 renal it was 17.6%; in the assay on A498 renal, 25.1%. Moreover, the results for the growth in the assay with CCRF-CEM leukemia and in the assay with MOLT-4 leukemia were 35.3% and 6.31% (active), respectively.

`COC(=O)c1sc(-c2ccc(C)cc2)cc1O`: the growth is 101% in the assay with HCT-15 colon; 108% with HT29 colon; 105% in the assay with SNB-75 CNS; 101% with SNB-19 CNS; 96.5% with U251 CNS; 102% with PC-3 prostate. In addition, the growth in the assay with SK-MEL-5 melanoma is 103%; in the assay on UACC-62 melanoma it was 97.1%; with LOX IMVI melanoma, 101%; with SK-MEL-28 melanoma, 113%; in the assay on SK-MEL-2 melanoma, 99%; in the assay on EKVX NSCLC it was 101%. The growth in the assay on SN12C renal is 101%; with UO-31 renal it was 94.1%; with TK-10 renal, 99.2%; in the assay on ACHN renal it was 112%; with CAKI-1 renal, 94.3%; with A498 renal, 98.5%. Also, the growth with CCRF-CEM leukemia was 103%; in the assay on MOLT-4 leukemia, 87.7%.

With `Cn1cc(-c2ccc3occ(-c4cccc(-c5ccncc5)c4)c3n2)cn1`, the growth with HCT-15 colon is 5.33% (active); in the assay with HT29 colon, 7.76% (active); with SNB-75 CNS, -12.8% (active); in the assay with SNB-19 CNS, 29.4%; in the assay on U251 CNS, 25.4%; in the assay on PC-3 prostate, 19.6%. Also, the growth in the assay with SK-MEL-5 melanoma is -46.4% (active); with UACC-62 melanoma it was -15.7% (active); in the assay on LOX IMVI melanoma, 14.9%; in the assay on SK-MEL-28 melanoma, 30.6%; in the assay with SK-MEL-2 melanoma, -1.75% (active); in the assay on EKVX NSCLC it was 30.7%. For the same compound, the growth with SN12C renal was 13.1%; in the assay on UO-31 renal, 11.3%; in the assay on TK-10 renal it was 9.56% (active); in the assay with ACHN renal it was 21.9%; in the assay on CAKI-1 renal, 12%; with A498 renal, -15.7% (active). The growth was 10.9% in the assay on CCRF-CEM leukemia and 13.2% in the assay with MOLT-4 leukemia.

Consider `CC1=C(C(=O)OCc2ccccc2)C(c2ccc3c(c2)OCO3)n2c(nc3ccccc32)N1` (stereo not given), for which the growth in the assay on HCT-15 colon is 30.4%; in the assay with HT29 colon it was 14.4%; in the assay with SNB-75 CNS, -6.67% (active); with SNB-19 CNS, 41.6%; in the assay on U251 CNS, 36.3%; in the assay with PC-3 prostate, 41.1%. The growth in the assay with SK-MEL-5 melanoma is 25.5%; in the assay with UACC-62 melanoma, 46.2%; in the assay on LOX IMVI melanoma, 34.6%; with SK-MEL-28 melanoma, 61.8%; in the assay on SK-MEL-2 melanoma it was 47.8%; with EKVX NSCLC it was 64.4%. The growth in the assay on SN12C renal is 47.6%; in the assay with UO-31 renal, 51.1%; in the assay with TK-10 renal it was 65.6%; in the assay on ACHN renal it was 38.4%; in the assay with CAKI-1 renal, 34.3%; in the assay on A498 renal it was -10.2% (active). Moreover, the growth in the assay with CCRF-CEM leukemia was 24.9%; in the assay with MOLT-4 leukemia it was 37.1%.

`COc1ccc(CNc2ccc3nc(CCC4CCCCC4)[nH]c3c2)cc1`: the growth in the assay on HCT-15 colon was 42%; in the assay on HT29 colon it was 18.4%; in the assay with SNB-75 CNS, 69.4%; in the assay on SNB-19 CNS, 84%; with U251 CNS, 60.9%; in the assay on PC-3 prostate, 59.1%. The growth in the assay on SK-MEL-5 melanoma was 38%; in the assay on UACC-62 melanoma, 69.9%; in the assay with LOX IMVI melanoma it was 81.5%; in the assay with SK-MEL-28 melanoma, 76.4%; in the assay with SK-MEL-2 melanoma, 87%; in the assay with EKVX NSCLC, 79.1%. Further, the growth in the assay with SN12C renal was 68%; with UO-31 renal, 33.9%; in the assay on TK-10 renal, 86.4%; in the assay on ACHN renal, 93.4%; with CAKI-1 renal, 72.2%; in the assay on A498 renal it was 53.2%. Also, the growth in the assay with CCRF-CEM leukemia is 69.2%; in the assay on MOLT-4 leukemia, 52.9%.
